High-throughput results (PubChem BioAssay)
Cruzain Triton: qHTS Assay for Promiscuous and Specific Inhibitors of Cruzain (with detergent); Cruzipain (Trypanosoma cruzi), P25779; purified cruzain, Z-FR-AMC fluorescence, 0.01% Triton; Potency, µM, for inactives: max response, negative = inhibition, usual class: inhibitors; hit rate 0.43% among 200,000; AID 1478, 2009;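 further: plate controls were neutral wells for no effect and buffer without enzyme for full effect; nearly all actives have a fitted effect of over 40% in size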
Target sequence (P25779 123-467 limits assumed): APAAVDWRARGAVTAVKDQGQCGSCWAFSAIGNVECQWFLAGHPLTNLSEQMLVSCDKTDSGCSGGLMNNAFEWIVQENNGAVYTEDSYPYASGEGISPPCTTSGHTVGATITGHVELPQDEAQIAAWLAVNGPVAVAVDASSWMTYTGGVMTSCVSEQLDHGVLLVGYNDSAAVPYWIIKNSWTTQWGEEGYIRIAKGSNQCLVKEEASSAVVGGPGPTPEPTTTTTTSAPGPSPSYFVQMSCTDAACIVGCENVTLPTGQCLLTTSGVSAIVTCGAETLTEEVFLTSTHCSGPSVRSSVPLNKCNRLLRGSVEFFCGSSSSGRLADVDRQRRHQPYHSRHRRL
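Z-FR-AMC hydrolysis (2 uM substrate) by cruzain (1.5 nM) monitored kinetically at ex 360/em 450 nm after 15 min room-temperature compound exposure; 0.01% Triton X-100, pH 5.5, 5 mM DTT.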
Cruzain noTriton: qHTS Assay for Promiscuous and Specific Inhibitors of Cruzain (without detergent). Cruzipain (Trypanosoma cruzi), P25779. purified cruzain, Z-FR-AMC fluorescence, no detergent. Potency, µM, without a hit: max response, negative = inhibition, hits mostly inhibitors. hit rate 2.3% among 200,000. AID 1476, 2009;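 further: plate controls were enzyme without inhibitor for no effect and buffer without enzyme for full effect; nearly all actives have a fitted effect of over 40% in size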
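Purified cruzain at 1.5 nM, pre-incubated 15 min with compound at room temperature in 100 mM sodium acetate pH 5.5, 5 mM DTT, 0.00005% Triton X-100. Reaction started with 2 uM Z-FR-AMC; AMC fluorescence increase over 60 s gives rate.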
* marks the source's active call; other numbers are inactive results; ? = inconclusive. Only some compounds are listed: those with a hit (about 2.6% of all), similar ones and a draw of the others. The call rests on the fitted dose curve; in most records, active means well fitted curve in the direction sought with a large enough effect; inconclusive means small, poorly fitted or top-dose-only effect, or another doubt; inactive means no such curve, though single readings can be large; an effect the other way counts as inactive or inconclusive. Potency means the concentration at half of the fitted maximal effect.

SMILES	Cruzain Triton	Cruzain noTriton
COc1cc(NC(=O)CCCN2C(=O)CCn3nc(-c4cn(C)c5ccccc45)cc32)cc(OC)c1	-9%	?
Oc1ccc2ccccc2c1C1Nc2cccc3cccc(c23)N1	-7%	?
C#CCn1cc(/C=N/Nc2nc3ccccc3[nH]2)c2ccccc21	-22%	32µM*
Cc1ccc(S(=O)(=O)c2nc(S(C)(=O)=O)sc2N(C)Cc2ccccc2)cc1	-8%	-5%
Cc1ccc2c(c1)c1c(c(=O)n(-c3ccccc3)c(=O)n1CC(=O)NCCC1=CCCCC1)n2C	-2%	-2%
N#Cc1ccc(CSc2nnc(NC(=O)C3CCCO3)s2)cc1 (stereo not given)	-2%	-6%
FC(F)(F)c1cc(CN2CC[C@@]3(CCCNC3)C2)cc(C(F)(F)F)c1	-2%	9%
O=C(NCCCN1CCN(c2ccccc2F)CC1)c1cc2c(s1)-c1ccccc1OC2	-22%	23%
NC(=S)N/N=C/c1ccc2ccccc2c1	2.2µM*	0.79µM*
CC(C)c1ccc(NC(=O)Cn2nnc(C(=O)NCc3ccc(Cl)cc3)c2N)cc1	0%	7.9µM*
N#C[C@H]1[C@H](c2ccccc2)[C@](C#N)(C(=O)c2ccccc2)[C@@H]2C=Cc3ccccc3N21	-4%	25µM*
CC(C)(C)OC(=O)N1CCC(c2c(C(=O)NC3CCCCC3)cnn2-c2cccc(F)c2)CC1	-1%	12%
COc1ccccc1NS(=O)(=O)c1cc(NC(=O)Nc2ccc(Cl)cc2Cl)ccc1N1CCCCC1	-2%	5µM*
O=C(N/N=C/c1cn(-c2ccccc2)nc1-c1cccs1)c1ccc(Cl)cc1	-9%	13µM*
Cc1cc(C)c(Nc2cc(S(=O)(=O)O)c(N)c3c2C(=O)c2ccccc2C3=O)c(C)c1	25µM*	?
C/C(=N\Nc1nc2ccccc2s1)c1cccs1	-11%	-23%
CC(C)c1cc(C(N)=O)c(NC(=O)c2cccc(COc3ccc(Cl)cc3)c2)s1	-3%	20µM*
O=C(NCCc1ccc(Cl)cc1)c1ccc(CS(=O)(=O)Cc2ccccc2F)o1	-5%	-10%
CN(C)c1ccccc1	0%	-1%
CCCCCn1c(CCNC(=O)CCC)nc2ccccc21	-21%	-5%
N#C/C(=C\c1cccs1)C(=O)NCc1ccccc1	-6%	-7%
O=C(NC1CCCCC1)c1ccc2c(c1)N(Cc1ccccc1Cl)C(=O)c1ccccc1S2	2%	10µM*
COc1ccccc1Nc1nc(C)nc(N)c1S(=O)(=O)c1ccccc1	-3%	-12%
N=C(N)c1ccc(/C=C\c2ccc(C(=N)N)cc2)cc1	-25%	3.2µM*
COc1ccc(OC)c(NC(=O)COC(=O)CNC(=O)c2ccc(OC)c(OC)c2)c1	-1%	2%
SMILES	Cruzain Triton	Cruzain noTriton
Cn1cc(Cl)c(C(=O)OCC(=O)Nc2nc(-c3ccc(Br)cc3)cs2)n1	-6%	32µM*
N#Cc1ccc(-c2ccc(Cl)cc2)nc1SCC(=O)c1cccc(Cl)c1	2%	10µM*
CCC(C(=O)N(C)Cc1ccccc1)n1nc(C)c2sc3ccccc3c2c1=O (stereo not given)	-18%	?
COCC(=O)OCC(=O)Nc1cc(C)c(C)cc1[N+](=O)[O-]	-2%	4%
CCc1nc2c(cnn2-c2ccc(Cl)cc2)c(=O)n1-c1ccc(OC)c(Cl)c1	-1%	4%
CCc1ccc(-n2c(=O)c3c4c(sc3n(Cc3ccccc3C#N)c2=O)CCC4)cc1	-2%	1%
COc1ccc(C)cc1NC(=O)CN1CCN(S(=O)(=O)c2ccc(Cl)cc2)CC1	-2%	25%
COc1ccccc1NC(=O)CN1C(=O)C2(SCC(=O)N2c2ccc(C)c(C)c2)c2ccccc21 (stereo not given)	-2%	-21%
COc1ccc(OCC(=O)N(C)Cc2ccccc2)cc1	4%	0%
COc1cccc(Nc2nc(-c3cccc(N4C(=O)c5ccccc5C4=O)c3)cs2)c1	6%	7.9µM*
CC(OC(=O)CNC(=O)c1ccccc1F)C(=O)Nc1nc(-c2ccccc2)cs1 (stereo not given)	7.9µM*	7.9µM*
COc1cc2c(cc1NC(=O)CN1CCN(S(=O)(=O)c3ccc(C)cc3)CC1)oc1ccccc12	0%	7.9µM*
CC1CC(C)CN(c2ccc(-n3cnnn3)cc2[N+](=O)[O-])C1 (stereo not given)	-6%	3%
CCN(CC)S(=O)(=O)c1ccc(Cl)c(NC(=O)COC(=O)c2c(C)noc2C)c1	0%	3%
COc1ccc(-c2nc(-c3ccccc3)nc(Cl)c2C#N)cc1	6%	0%
O=C(CSc1nccn1C1CCCC1)Nc1cccc(F)c1	1%	-14%
COc1ccc(-c2csc(C3=C(O)CN(Cc4ccc(Cl)cc4)C3=N)n2)cc1OC	-6%	-10%
O=C(CSc1ccc(Cl)cc1)Nc1ccc(-c2nc3ccccc3[nH]2)cc1	?	20µM*
CC(=O)c1ccc(NC(=O)CSc2nnc3ccc(-c4ccc(F)cc4)nn23)cc1	0%	10%
CCOC(=O)c1c(-c2ccccc2)oc2ccc(NS(=O)(=O)c3ccc(C(C)C)cc3)cc12	-3%	20µM*
COc1ccc(NC(=O)CSC2=Nc3ccccc3C3=NC(CCC(=O)NCCc4ccccc4)C(=O)N23)c(OC)c1 (stereo not given)	3%	-1%
Nc1nc(-c2ccc(Cl)cc2Cl)cn1N	14%	-18%
Cc1ccc(-c2nnn(CC(=O)N(c3ccccc3F)C(C(=O)NC3CCCC3)c3ccco3)n2)o1 (stereo not given)	1%	3%
O=C(O)/C(=C\c1ccncc1)c1cccc2ccccc12	3%	3%
O=[N+]([O-])c1cc(S(=O)(=O)c2ccc(N3CCCCC3)c([N+](=O)[O-])c2)ccc1N1CCCCC1	-8%	7.9µM*
SMILES	Cruzain Triton	Cruzain noTriton
CCc1ccc2oc(-c3cc(NC(=O)c4cc(OC)c(OC)c(OC)c4)ccc3O)nc2c1	-2%	2%
Cc1ccc(-n2c(COc3c(C)cccc3C)nnc2SCC(=O)Nc2nccs2)cc1	11%	25µM*
O=C(Nc1ccc2oc(-c3cccnc3)nc2c1)c1ccccc1F	-7%	2%
COc1ccc(S(=O)(=O)N(CC(=O)Nc2ccc(C)cc2)c2ccc(C)cc2)cc1OC	1%	-3%
N#Cc1c2c(c(-c3ccco3)[nH]c1=O)CCCC2	-7%	-18%
COc1ccccc1[C@H]1C(c2cccc(C)c2)=NN(c2ccccc2)[C@@H]1CO	3%	18µM*
CCn1c(=N)n(CCOc2ccc(Br)cc2)c2ccccc21	0%	-4%
Cc1ccc(NS(=O)(=O)c2cc([N+](=O)[O-])ccc2NNC(=S)Nc2cc(C)ccc2C)c(C)c1	-10%	?
COc1cccc(C(=O)c2sc(Nc3ccc(C)cc3C)c(S(=O)(=O)c3ccccc3)c2N)c1	-4%	7.9µM*
COc1ccc(Nc2oc(/C=C/c3ccccc3OC)nc2C#N)cc1	-1%	?
COc1ccccc1CNc1ncnc2c1cnn2-c1ccc(C)cc1	-1%	10%
COc1ccccc1N=Nc1nc(-c2ccccc2)c(-c2ccccc2)[nH]1	-5%	-23%
CC(=O)Nc1c(C)nn(-c2ccccc2)c1N1CCC(C(=O)NCc2ccc(Cl)cc2)CC1	-21%	?
